Assay outcomes as filed in PubChem BioAssay.
HP1b binding inh = inhibitors of HP1-beta chromodomain binding to methylated histone tails | P83916 | AlphaScreen HP1-beta / biotin-H3K9me3 peptide binding | Potency, µM (series often up to 114 µM), actives largely listed as inhibitors | 390,000 tested, 0.56% active; further: nearly all actives have a fitted effect of over 70% in size
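AlphaScreen: HP1-beta (50 nM) preformed 30 min with biotin-H3(1-18)K9me3 peptide (50 nM) in PBS pH 7.4, 0.01% Tween-20. Compound added for 30 min at RT, then streptavidin donor/nickel chelate acceptor beads (10 ug/mL) for 30 min.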
G9a inh = G9a (human) methyltransferase inhibition; Q96KQ7; G9a H3K9 monomethylation, AlphaScreen, 2 h; Potency, µM (titrated, usually from 102 µM), hits mostly inhibitors; 350,000 tested, 8.8% active; further: nearly all actives have a fitted effect of over 75% in size
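Enzyme 20 nM + cpd, 15 min RT; add b-H3K9 pep 500 nM / SAM 20 uM; 2 h RT; anti-H3K9me1 Ab 0.5 ug/mL + SA donor / anti-rabbit acceptor beads 20 ug/mL each, 10 min; AlphaScreen read.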
JMJD2A Tudor = inhibitors of human JMJD2A Tudor domain; 390,000 tested, 4.4% active; O75164; AlphaScreen JMJD2A-Tudor / H3K4me3 peptide binding; Potency, µM (top dose mostly 114 µM), hits mostly inhibitors; AID 504339; further: nearly all actives have a fitted effect of over 50% in size
BAZ2B block = inhibitors of human BAZ2B bromodomain. Q9UIF8. AlphaScreen BAZ2B-H3K14Ac peptide displacement. Potency, µM (titrated, usually from 114 µM), usual class: inhibitors. 360,000 tested, 4.4% active. AID 504333; further: nearly all actives have a fitted effect of over 60% in size
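Multi-concentration screen (max 110 uM) measuring displacement of acetylated histone H3 peptide from BAZ2B by AlphaScreen, using 50 nM protein, 50 nM peptide and 10 ug/mL streptavidin donor plus Ni-chelate acceptor beads.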
GLS inh = blocks human kidney-isoform glutaminase activity; Potency, µM (series often up to 45.5 µM), usual class: inhibitors; GLS enzymatic activity, qHTS titration; 410,000 tested, 0.21% active; AID 624170
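Read-out is an Amplex red fluorescence increase coupled through glutamate oxidase and HRP, measured before and after 30 min room-temperature incubation. hKGA is in 45 mM KH2PO4 (pH 8.2) with 0.02% Tween-20; glutamine added as 1mM solution.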
Of the large screens only hits and unclear results are named; the others gave an inactive call. A selection: hits, their analogues and other compounds. The true share with any hit is near 10%. The call rests on the fitted dose curve; in most records, active means well fitted curve in the direction sought with a large enough effect; inconclusive means small, poorly fitted or top-dose-only effect, or another doubt; inactive means no such curve, though single readings can be large; an effect the other way counts as inactive or inconclusive.

COc1ccc(C(CNC(=O)CSc2ccccc2F)N2CCOCC2)cc1 (configuration not stated)	none
CCN(CC)S(=O)(=O)c1ccc2c(c1)nc(SCc1nc3ccsc3c(=O)[nH]1)n2CC	G9a inh 35µM, GLS inh inconclusive
COc1cc(C2NC(=O)NC(O)(C(F)(F)F)C2C(=O)c2cccs2)ccc1O (configuration not stated)	none
Cc1ccc2c(c1)NCCO2	G9a inh inconclusive, JMJD2A Tudor 50.1µM (no result: BAZ2B block)
CCN1C(=O)[C@H]2[C@@H](c3ccc(-c4ccc(Cl)c(Cl)c4)cc3)N3CCCC[C@@]3(C(=O)OC)[C@H]2C1=O	none
CCN(CC)CCN1C(=O)C(=O)/C(=C(/O)c2ccncc2)C1c1ccccc1 (configuration not stated)	G9a inh 50.1µM
CCC(C)C(=O)N1CCc2cc(-c3csc(N)n3)ccc21 (configuration not stated)	G9a inh inconclusive, BAZ2B block inconclusive
Cc1ccc(NC(=O)c2sc3nc4n(c(=O)c3c2C)CCCCC4)c(Br)c1	none
Cc1cc2c(cc1C)NC(C)CC(=O)N2 (configuration not stated)	none (no result: G9a inh, BAZ2B block)
COc1cc(CN2CCN(c3ncccn3)CC2)cc(OC)c1	none (no result: G9a inh)
COCCCNC(=O)C1CCN(c2ncnc3c2nc2n3CCCCC2)CC1	none
C[C@H](NC(=O)[C@@H]1Cc2ccccc2CN1)C(=O)Nc1ccc2c(c1)OCCO2	none
Cc1nc(N)c(C#N)c(-c2ccccc2)c1C	none
Cc1cc2nc(C)n(CCCNC(=O)Nc3cccc4ccccc34)c2cc1C	JMJD2A Tudor 50µM
O=C(CSc1nnc(-c2ccncc2)o1)c1cccc([N+](=O)[O-])c1	none
Cc1ccc(NC(=O)CN(C)C(=O)Cn2cc(C(F)(F)F)ccc2=O)cc1	none
COC(=O)C(C(C)=O)C1=C/C(=N\S(=O)(=O)c2ccc(C)cc2)c2ccccc2C1=O (configuration not stated)	G9a inh 45µM
COc1ccc(NC2CCCN(C(=O)c3cccs3)C2)cc1 (configuration not stated)	G9a inh 50µM, BAZ2B block inconclusive
COc1ccc(S(=O)(=O)Oc2ccccc2C(=S)N2CCOCC2)cc1	G9a inh 25.1µM (no result: HP1b binding inh, JMJD2A Tudor, GLS inh)
CCOc1ccc(OCc2ccc(C(=O)NCc3cccnc3)o2)cc1	none
CS(=O)(=O)n1nc(OC(=O)c2cc(Br)ccc2Cl)cc1N	G9a inh 31.6µM
COCCn1c(C)cc(C(=O)CSc2nc(C)c(C)c(C)n2)c1C	G9a inh 28µM, JMJD2A Tudor inconclusive, BAZ2B block inconclusive
COc1ccc(CC2(C)OC(c3ccc(C)c([N+](=O)[O-])c3)=NN2C(C)=O)cc1 (configuration not stated)	HP1b binding inh 71µM, G9a inh inconclusive, JMJD2A Tudor 79µM
Cc1ccc(SCc2cn3c(C)csc3n2)cc1	G9a inh inconclusive, BAZ2B block 56µM
CCn1c(SCc2cccc(C(=O)O)c2)nnc1-c1ccccc1	G9a inh 56µM
CSc1ccc(C(=S)N2CCCCCC2)cc1	G9a inh 32µM
CN(CC(=O)Nc1ccc(Cl)c(C(F)(F)F)c1)C(=O)Cn1cc([N+](=O)[O-])ccc1=O	G9a inh 6.3µM
CCOC(=O)N1CCc2c(sc(NCc3ccc(N(C)C)cc3)c2C(=O)Nc2ccccc2OCC)C1	HP1b binding inh inconclusive, G9a inh 3.16µM, JMJD2A Tudor 12.6µM, BAZ2B block 8.91µM
CSc1nc(N)c2c3c(sc2n1)CN(C)CC3	none
CC(C)(C)c1ccc(OCC(O)CN2CCN(c3ccccn3)CC2)cc1 (configuration not stated)	G9a inh 50µM, BAZ2B block inconclusive
Cc1cccc(Cl)c1NNC(=O)Nc1c([N+](=O)[O-])c(C)nn1C	G9a inh 15.8µM
CSCC[C@H](NC(=O)[C@@H]1Cc2ccccc2CN1)C(=O)NC1CCCCC1	G9a inh 25.1µM
O=C(Cn1ncc2c1-c1ccccc1OC2)N1CCN(Cc2ccc3c(c2)OCO3)CC1	G9a inh 16µM
Cc1cc(NC2CCCCC2)n2c(n1)nc1ccccc12	none
C/C(=N/NC(=O)c1ccc(Cl)cc1Cl)c1cccnc1	none
C/C(=N\NC(=O)c1c(Br)c(C)nn1C)c1ccc(NC(=O)c2ccoc2C)cc1	none
CCOC(=O)N1CCN(C(=O)C2CCN(Cc3cccc(OCc4ccccc4)c3)CC2)CC1	HP1b binding inh inconclusive, G9a inh 14.1µM, JMJD2A Tudor 2.24µM, BAZ2B block inconclusive
CC1(C)CN=C(c2ccccc2)NC1	none (no result: G9a inh, BAZ2B block)
CCN(CC)C1CC(=O)N(c2cccc(C)c2)C1=O (configuration not stated)	G9a inh 11µM (no result: HP1b binding inh, JMJD2A Tudor, GLS inh)
O=C(NCCCn1ccnc1)c1cccc(S(=O)(=O)Nc2ccc(Br)cc2)c1	G9a inh 11.2µM
CN1C(=O)/C(=C\C(=O)c2cccs2)c2ccccc21	HP1b binding inh 45µM, G9a inh 20µM, JMJD2A Tudor 50µM, BAZ2B block 20µM
COc1nc(OC)nc(N2CCC(C(=O)NCc3ccco3)CC2)n1	none
COc1ccc(C2C(C(C)=O)=C(C)N=c3s/c(=C\c4cc(C)n(C)c4C)c(=O)n32)c(OC)c1 (configuration not stated)	G9a inh inconclusive, JMJD2A Tudor inconclusive, BAZ2B block inconclusive
O=C(COC(=O)c1cc2ccccc2cc1O)Nc1ccccc1F	none (no result: G9a inh, BAZ2B block)
COc1ccc2c(C)cc(SCC(=O)c3ccc4c(c3)OCO4)nc2c1	none
Cc1cc(-c2ccccc2)nc(N/N=C/c2ccc(N(C)C)cc2)n1	HP1b binding inh inconclusive, JMJD2A Tudor 35µM (no result: G9a inh, BAZ2B block)
Cc1cc(C)cc(NC(=S)/C(=C(\[O-])c2ccc(Cl)cc2Cl)[n+]2ccc(C(C)(C)C)cc2)c1	none
OC(CNCCc1ccc(C(F)(F)F)cc1)COC(c1ccccc1)c1ccccc1 (configuration not stated)	HP1b binding inh inconclusive, G9a inh inconclusive, JMJD2A Tudor 13µM, BAZ2B block 25µM
CC(C)c1ccc(N(C(=O)c2ccco2)C(C(=O)NC2CCCC2)c2ccncc2)cc1 (configuration not stated)	none
O=S(=O)(Nc1ccc(N2CCOCC2)cc1)c1cccs1	none
O=[S+]([O-])(c1ccc2c(c1)OCCO2)N1CCN([S+](=O)([O-])c2c(F)cc(O)cc2F)CC1	none (no result: HP1b binding inh, G9a inh, BAZ2B block, GLS inh)
NC(=O)[C@@H]1CC2(CC(c3cccc(NC(=O)[C@H]4CCC(=O)N4)c3)=NO2)CN1C(=O)COc1ccc(Cl)cc1 (some centres not stated)	G9a inh inconclusive, JMJD2A Tudor inconclusive, BAZ2B block 79.4µM
CCCCn1c(-c2ccc(OC(F)F)cc2)nc2c1c(=O)[nH]c(=O)n2CC(C)C	G9a inh 50µM
